From PubChem
KB-V1 MDR tox: qHTS assay for MDR1-selective chemotherapeutics: Primary screen using the drug-selected MDR subline cells KB-V1. KB-V1 MDR cells viability, CellTiter-Glo, 72 h. Potency, µM (titrated, usually from 46.1 µM), usual class: cytotoxic. 400,000 tested, 3.4% active. AID 1347076, 2019; further: nearly all actives have a fitted effect of over 60% in size
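Cytotoxicity toward P-gp-expressing KB-V1 cells was determined as loss of CellTiter-Glo luminescence after 72 h at 37 degrees C. Compounds were tested in quantitative HTS format across a concentration range, with curves fitted to normalized data.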
hERG WT inh: qHTS for Inhibitors of KCHN2 3.1: Wildtype qHTS | Voltage-gated inwardly rectifying potassium channel KCNH2 (Homo sapiens), Q12809 | U2OS, BacMam KCNH2, thallium flux FluxOr; active compounds read low | activity change, % at 1.84 µM | 340,000 tested, 0.37% active | AID 720551, 2013;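 active means maximum activity change below -70%; inconclusive means maximum activity change between -70% and -50%; inactive means maximum activity change above -50%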
Target sequence (Q12809 whole entry, looked up): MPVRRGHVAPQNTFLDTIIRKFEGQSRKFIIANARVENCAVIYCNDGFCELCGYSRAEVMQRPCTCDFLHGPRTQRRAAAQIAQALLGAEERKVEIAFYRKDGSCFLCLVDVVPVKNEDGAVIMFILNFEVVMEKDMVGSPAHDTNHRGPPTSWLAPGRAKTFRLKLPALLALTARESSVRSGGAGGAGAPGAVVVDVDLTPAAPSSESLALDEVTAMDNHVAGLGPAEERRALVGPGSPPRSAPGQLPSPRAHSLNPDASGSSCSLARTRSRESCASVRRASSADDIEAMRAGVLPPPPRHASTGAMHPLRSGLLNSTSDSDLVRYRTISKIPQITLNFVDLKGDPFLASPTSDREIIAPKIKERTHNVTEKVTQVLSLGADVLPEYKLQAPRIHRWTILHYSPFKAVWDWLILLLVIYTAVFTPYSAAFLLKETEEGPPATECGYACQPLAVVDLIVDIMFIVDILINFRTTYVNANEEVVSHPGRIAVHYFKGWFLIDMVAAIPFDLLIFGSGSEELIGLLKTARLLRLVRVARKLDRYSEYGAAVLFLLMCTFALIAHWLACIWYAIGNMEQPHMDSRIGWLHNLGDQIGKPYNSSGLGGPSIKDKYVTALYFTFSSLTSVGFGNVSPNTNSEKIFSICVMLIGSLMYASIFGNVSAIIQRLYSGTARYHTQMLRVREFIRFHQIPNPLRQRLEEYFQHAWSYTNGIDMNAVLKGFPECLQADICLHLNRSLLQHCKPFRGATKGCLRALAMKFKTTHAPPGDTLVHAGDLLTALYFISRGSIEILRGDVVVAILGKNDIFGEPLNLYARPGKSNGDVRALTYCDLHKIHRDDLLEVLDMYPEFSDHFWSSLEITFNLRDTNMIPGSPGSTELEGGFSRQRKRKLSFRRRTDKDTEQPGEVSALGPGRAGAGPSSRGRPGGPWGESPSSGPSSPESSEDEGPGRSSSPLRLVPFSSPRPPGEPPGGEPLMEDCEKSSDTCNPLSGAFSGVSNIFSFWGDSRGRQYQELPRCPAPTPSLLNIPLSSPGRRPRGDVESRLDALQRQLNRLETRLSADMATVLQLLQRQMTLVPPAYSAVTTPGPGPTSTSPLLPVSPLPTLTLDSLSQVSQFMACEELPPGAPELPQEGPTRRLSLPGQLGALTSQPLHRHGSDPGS
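U2OS cells were transduced with wild-type KCNH2 virus (2.03 x 10^8 / mL) for 4 h at room temperature, then cultured overnight at 37 C. Thallium flux was read with FluxOr dye. Rate constants were normalized to DMSO controls.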
SW480 rereplic: A quantitative high throughput screen for small molecules that induce DNA re-replication in SW480 colon adenocarcinoma cells. 340,000 tested, 1.8% active. SW480 DNA re-replication, Hoechst DNA content imaging, 48 h. AID 624297, 2012. Potency, µM (series often up to 46.1 µM), actives largely listed as activators; further: nearly all actives have a fitted effect of over 55% in size
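First, 250 cells per well were seeded. Next, compound or vehicle (23 nL) was pinned in, plates sat 48 hr at 37 C. Finally Hoechst was added for 40 min before fluorescence scanning.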
KCNH2 3.1 inh: qHTS for Inhibitors of KCHN2 3.1: Mutant qHTS | Potassium voltage-gated channel subfamily H member 2, brain isoform KCNH2 3.1 (human) | U2OS KCNH2 3.1, thallium flux FluxOr; active compounds read low | activity change, % (tested at about 1.8 µM) | 340,000 tested, 0.95% active | AID 720553, 2013;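 active means maximum activity change below -70%; inconclusive means maximum activity change from -70% to -50%; inactive means maximum activity change above -50%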;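 further: thallium influx rate constant from kinetic fluorescence after stimulation buffer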
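Kinetic fluorescence (2 min after stimulation buffer) measures Tl+ influx through KCNH2 3.1 expressed by viral transduction in U2OS cells; the rate constant is normalized against DMSO controls serving as positive and negative references.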
MCF10A rerep: A quantitative high throughput screen for small molecules that induce DNA re-replication in MCF 10a normal breast cells; MCF 10A DNA re-replication, Hoechst nuclear intensity, 48 h; Potency, µM (top dose mostly 46.1 µM), usual class: activators; 350,000 tested, 2.9% active; further: nearly all actives have a fitted effect of over 50% in size
KB-3-1 tox: qHTS assay for MDR1-selective chemotherapeutics: Primary screen using the parental adenocarcinoma cell KB-3-1; KB-3-1 viability, CellTiter-Glo ATP luminescence, 72 h; Potency, µM (doses to about 46.1 µM), hits mostly cytotoxic; 400,000 tested, 1.4% active; AID 1347075, 2019; further: nearly all actives have a fitted effect of over 60% in size
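Cytotoxicity in the drug-sensitive parental line KB-3-1 was scored as loss of CellTiter-Glo luminescence following 72 h incubation with compound. Values come from curve fitting of normalized concentration-response data.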
Of the large screens only hits and unclear results are named; the others gave an inactive call. Shown are actives, neighbours in structure and some others; about 7.6% of the full set was active somewhere. Unless noted, the call rests on the fitted dose curve; in most records, active means well fitted curve in the direction sought with a large enough effect; inconclusive means small, poorly fitted or top-dose-only effect, or another doubt; inactive means no such curve, though single readings can be large; an effect the other way counts as inactive or inconclusive.

COc1ccc(-c2nc3c(c(=O)[nH]c(=O)n3Cc3ccccc3)n2Cc2ccccc2)cc1	KB-V1 MDR tox 3.66µM, MCF10A rerep inconclusive, KB-3-1 tox inconclusive
COc1ccc(C2C(O)C(c3c[nH]c4ccccc34)=NN2C(=O)CCl)cc1 (stereo unspecified)	KB-V1 MDR tox 15µM, SW480 rereplic 1.3µM, MCF10A rerep 4.6µM, KB-3-1 tox inconclusive
CCC(=O)Nc1cccc(-c2cnc3ccccc3n2)c1	KB-V1 MDR tox inconclusive
CC(C(=O)NCC1CCCO1)N(C(=O)c1snc(C(N)=O)c1N)c1cccc(F)c1 (stereo unspecified)	KB-V1 MDR tox 12µM
COc1cc(-c2ccc3ncnc(NCc4cccs4)c3c2)cc(OC)c1OC	none (no result: hERG WT inh, SW480 rereplic, KCNH2 3.1 inh, MCF10A rerep)
CC1Cc2cc(-c3csc(NC(=O)Cc4cccs4)n3)ccc2N1S(C)(=O)=O (stereo unspecified)	KB-V1 MDR tox 2.6µM, MCF10A rerep inconclusive, KB-3-1 tox 3.3µM
O=c1c2ccccc2nc2n1CC/C2=C\N1CCN(c2ccc([N+](=O)[O-])cc2)CC1	none
CC1(C)Cc2c(sc(NC(=O)c3ccco3)c2C#N)C(C)(C)N1	KB-V1 MDR tox 18µM
O=C(Nc1ccc(CN2CCOCC2)cc1)c1ccc(Br)cc1	MCF10A rerep inconclusive
COC(=O)c1ccc(OCC2c3cc(OC)c(OC)cc3CCN2C(=O)c2ccccc2C)cc1 (stereo unspecified)	none (no result: hERG WT inh, SW480 rereplic, KCNH2 3.1 inh, MCF10A rerep)
C[n+]1cccc(C2C(C#N)=C(N)Oc3c2ccc2ccccc32)c1 (stereo unspecified)	KB-V1 MDR tox inconclusive, SW480 rereplic 18µM, MCF10A rerep inconclusive, KB-3-1 tox inconclusive
COc1cc(/C=C/C(=O)c2ccc3c(c2)OCCO3)cc(OC)c1OC	SW480 rereplic inconclusive, MCF10A rerep inconclusive, KB-3-1 tox inconclusive
CCN(CC)S(=O)(=O)c1ccc2c(c1)N(CC(=O)Nc1ccc(F)cc1F)C(=O)C1CCCN21 (stereo unspecified)	none (no result: hERG WT inh, SW480 rereplic, KCNH2 3.1 inh, MCF10A rerep)
Cc1ccn2c(=O)nc(SCC(=O)c3ccccc3)nc2c1	none
Cc1ccc(S(=O)(=O)N(C)c2ccc(OCC(=O)Nc3nc4ccccc4s3)cc2)cc1	KB-V1 MDR tox 2.9µM, KB-3-1 tox inconclusive
CCc1ccc(NCc2cc3c(C)nn(-c4ccccc4)c3[nH]c2=O)cc1	KB-V1 MDR tox 18µM, SW480 rereplic inconclusive, MCF10A rerep inconclusive
O=c1c(-c2ccco2)[n+]([O-])c2ccccc2n1OCc1ccccc1[N+](=O)[O-]	KB-3-1 tox inconclusive
Cc1ccc(C(=O)NC(=S)N2CCN(c3cc(C)ccc3C)CC2)cc1	KB-V1 MDR tox inconclusive, MCF10A rerep inconclusive
O=C(NCc1ccccc1)C1=C[C@H](c2csc3ccccc23)C[C@H](OCCCCO)O1	KB-V1 MDR tox 7.3µM, SW480 rereplic inconclusive, MCF10A rerep inconclusive, KB-3-1 tox inconclusive
c1ccc(CCCCN2C(Nc3ccccc3)=NC[C@@H]2Cc2ccccc2)cc1	KCNH2 3.1 inh -104.3, MCF10A rerep inconclusive
COc1ccc(C(=O)/C=C/c2cccc(OCc3ccccc3)c2)cc1CSCC(=O)O	KB-V1 MDR tox inconclusive, KB-3-1 tox inconclusive
CN(C)CCCN(C(=O)/C=C/c1cccs1)c1nc2c(F)cccc2s1	KB-V1 MDR tox inconclusive, SW480 rereplic inconclusive, KCNH2 3.1 inh -117, MCF10A rerep 26µM, KB-3-1 tox inconclusive
COc1cccc(-c2ccc3c(c2)N(Cc2cccc(F)c2)C(=O)C(C)S3)c1 (stereo unspecified)	none (no result: hERG WT inh, SW480 rereplic, KCNH2 3.1 inh, MCF10A rerep)
CC(C)CC1c2[nH]c3ccccc3c2CCN1C(=O)CCC(=O)N(C)C (stereo unspecified)	MCF10A rerep inconclusive
C[C@H](CO)N1C[C@H](C)[C@@H](CN(C)C(=O)c2ccc(N3CCN(C)CC3)cc2)OCc2cnnn2CCCC1=O	none (no result: hERG WT inh, SW480 rereplic, KCNH2 3.1 inh, MCF10A rerep)
COc1nc(NCCO)nc(Nc2ccc([N+](=O)[O-])cc2)n1	none
C/C(=N\NC(=O)c1c([N+](=O)[O-])c(C)nn1C)c1ccc(NC(=O)c2ccc(C)o2)cc1	SW480 rereplic inconclusive
CCN(CC)S(=O)(=O)c1cccc(C(=O)N/N=C(\C)c2ccc(O)cc2O)c1	KB-V1 MDR tox inconclusive, SW480 rereplic 1.84µM, MCF10A rerep 3.66µM
Cc1cccc(NC(=S)N2CCN(S(=O)(=O)c3ccc(F)cc3)CC2)c1	none
N#Cc1c(N)nc(N)nc1Nc1ccc(Br)cc1	KB-V1 MDR tox 13µM, KB-3-1 tox inconclusive
Nc1ccc2c(c1)C(=O)N(c1ccc3ccccc3c1)C2=O	none (no result: hERG WT inh, SW480 rereplic, KCNH2 3.1 inh, MCF10A rerep)
Cc1cccc(-c2nsc(SCC(=O)NCc3ccco3)n2)c1	KB-V1 MDR tox 20.6µM
O=C(Nc1ccccc1N1CCCC1)c1cc(Cl)ccc1Cl	none
O=C(/C=C/c1cccc(Cl)c1)NNC(=O)c1ccncc1	KB-3-1 tox inconclusive
CN(C(=O)Cn1cnc2ccccc2c1=O)C1CCS(=O)(=O)C1 (stereo unspecified)	KB-V1 MDR tox inconclusive
O=C(CN1C2=NCCCN2c2ccccc21)c1ccc(Cl)cc1Cl	KB-V1 MDR tox 13µM, KCNH2 3.1 inh inconclusive, KB-3-1 tox inconclusive
O=C(CCn1nc(-c2ccc(Cl)cc2)ccc1=O)N1CCN(c2ccccc2)CC1	none
COc1ccc(-c2ccc(CCC(=O)O)n2-c2ccccc2OC)cc1	KB-V1 MDR tox inconclusive, SW480 rereplic 18µM, MCF10A rerep 15µM, KB-3-1 tox inconclusive
COc1ccc(-c2c(C#N)c(N)nc3c2CCc2ccccc2-3)cc1OC	KB-V1 MDR tox 5.17µM, SW480 rereplic inconclusive, MCF10A rerep 1.64µM, KB-3-1 tox 5.8µM
Cc1csc(NC(=O)c2ccc(OCC3CCCO3)cc2)n1 (stereo unspecified)	KB-V1 MDR tox 13µM
N#CC1=C(N)Oc2c(oc(CO)cc2=O)C1c1ccccc1[N+](=O)[O-] (stereo unspecified)	SW480 rereplic 5.8µM, MCF10A rerep inconclusive
O=C(O)c1ccccc1Nc1ccccc1C(=O)O	none
COc1cc(/C=N/NC(=O)c2ccc(COc3ccccc3Cl)o2)cc(Br)c1O	none
O=C(CNC(=O)c1cccs1)Nc1ccc2c(c1)OCCO2	none
Cc1nnc(NC(=O)c2csc3c2CCC(C)C3)s1 (stereo unspecified)	none
CC(C)C(=O)OCC(=O)[C@@]12OC(C3CCCCC3)O[C@@H]1CC1C3CCC4=CC(=O)C=C[C@]4(C)C3[C@@H](O)C[C@@]12C (stereo partly specified)	SW480 rereplic 12µM, MCF10A rerep inconclusive (no result: KB-V1 MDR tox, hERG WT inh, KCNH2 3.1 inh, KB-3-1 tox)
O=C(NCCN1CCN(c2cccc(Cl)c2)CC1)c1cccn2c(=O)c3ccccc3nc12	KCNH2 3.1 inh inconclusive
Cc1cccc(-n2c(SCC(N)=O)nnc2-c2ccco2)c1	none
OCCCn1c(CCNc2nc(-c3ccc(F)cc3)cs2)nc2cc(C(F)(F)F)ccc21	KCNH2 3.1 inh -123, MCF10A rerep inconclusive
Cc1cc(NS(=O)(=O)c2ccc3c(c2)CCC(=O)N3)ccc1F	none (no result: hERG WT inh, SW480 rereplic, KCNH2 3.1 inh, MCF10A rerep)
COc1ccccc1Nc1nc2ccc(C)cc2cc1C#N	none
CCO/N=C/c1ccc(OC)c(Oc2nc(OC)cc(OC)n2)c1	MCF10A rerep inconclusive
Cc1nn(-c2ccccc2)c(C)c1C(=O)Nc1nnc(-c2ccco2)o1	KB-V1 MDR tox 5.8µM, SW480 rereplic inconclusive, KB-3-1 tox inconclusive
Cc1nn(-c2ccc(F)cc2)c(Cl)c1/C=C(\CC(=O)O)c1nc2ccccc2s1	none
O=C(Nc1ccc(N2CCN(C(=O)c3ccco3)CC2)c(Cl)c1)c1cc2ccccc2o1	SW480 rereplic inconclusive, KCNH2 3.1 inh -113, MCF10A rerep 9.2µM, KB-3-1 tox inconclusive
Cn1ccsc1=NC(=O)c1ccc([N+](=O)[O-])o1	KB-V1 MDR tox inconclusive, SW480 rereplic 9.2µM, KCNH2 3.1 inh inconclusive, MCF10A rerep 7.3µM, KB-3-1 tox inconclusive
